Several values for one entry are separate records, joined by “and”; a condition that tells them apart may be missing. Identical values can stand only once. Hit rate of the full screen: of about 1,300 compounds, about 1,000 (77%) were called active. Inconclusive results (about 7%) are left out. Calls follow the shape of the dose curve; as a rule, active = well fitted inhibition curve with a large enough effect; inconclusive = small, poorly fitted or top-dose-only effect; inactive = no such curve, though single readings can be large or run the other way. So high a share suggests a set chosen from earlier hits. Some of the results follow.
% is scaled to controls: 0 for no effect and ±100 for the full control effect; potency is read from the fitted curve at half-maximal effect.

This assay is described as follows: qHTS of small molecules that selectively kill Giardia lamblia: Hit Validation.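 Also: viability measured as ATP content by luminescence so killing lowers signal; nearly all actives have a fitted effect of over 65% in size.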 As to conditions: Giardia lamblia trophozoite viability, dose-response; series mostly up to 38.3 µM; activity change, negative = killing: at the top concentration. In a few lines: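 ATP-content bioluminescence gauges trophozoite survival. Cells (100/well) receive compound and incubate anaerobically for 48 hrs at 37 deg C; detection reagent follows for 15-30 min at room temperature.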
A general note: Quantitative high-throughput screening tests each substance at several concentrations.
Regarding `O=[N+]([O-])c1cncc([N+](=O)[O-])c1Nc1ccccc1Cl`, the Potency was 5.16 µM (active). Same read-out and setting: the figure for `O=[N+]([O-])c1nn(-c2ccc3c(c2)OCCO3)n(O)c1=NCc1ccc(F)cc1` is 4.6 µM (active); for `O=C(N/N=C/c1ccc([N+](=O)[O-])o1)C1CCCC1` it is 0.516 µM (active); for `O=C(Nc1cccc(S(=O)(=O)N2CCCCC2)c1)c1ccc([N+](=O)[O-])o1` it is 0.729 µM (active). `S=c1[nH]nc2ccccn12`: the “activity change, negative = killing” value is -16.5% (inactive). Turning to `CC(NC(=O)COc1cccnc1[N+](=O)[O-])c1ccc(Cl)cc1Cl` (stereo not drawn), the Potency was 3.26 µM (active). For the molecule `Cc1cc(C(=O)N/N=C/c2ccc([N+](=O)[O-])s2)n[nH]1`, the Potency is 2.31 µM (active). Same read-out and setting: the figure for `COC(=O)Nc1nc2ccc(SC(C)C)cc2[nH]1` is 0.365 µM (active); for `CCOC(=O)N/N=C\c1ccc([N+](=O)[O-])o1` it is 1.3 µM (active). Same read-out and setting: the figure for `O=C(Nc1ccc(S(=O)(=O)N2CCOCC2)cc1)c1ccc([N+](=O)[O-])o1` is 1.45 µM (active).

Regarding `CC1(C)Oc2cc3oc(-c4cc(O)cc(O)c4)cc3cc2CC1O` (stereo not drawn), the Potency is 1.45 µM (active). The same measure, in the same setting: in the case of `O=C(CSc1ccc(Cl)cc1)N/N=C/c1ccc([N+](=O)[O-])o1` it was 0.818 µM (active); in that of `O=C(COc1cccnc1[N+](=O)[O-])Nc1cccc(S(=O)(=O)N2CCCCC2)c1`, 3.65 µM (active); in that of `CCCC(=O)N1CCN(c2ccc(NC(=O)c3ccc([N+](=O)[O-])o3)cc2)CC1`, 0.729 µM (active). On the same count and under the same terms, the figure for `O=[N+]([O-])c1ccc(CSc2nnc(-c3cccnc3)o2)cc1` is 3.65 µM (active); for `O=C(Nc1nccs1)c1cc([N+](=O)[O-])ccc1Cl` it is 2.59 µM (active); for `Cc1ncc([N+](=O)[O-])n1CCO` it is 4.1 µM (active) and 4.6 µM (active). The same measure, in the same setting: in the case of `O=C(NCc1ccco1)NC(=O)c1csc([N+](=O)[O-])c1` it was 1.63 µM (active); in that of `COc1ccc(-n2nc([N+](=O)[O-])c(=NCCc3ccc(OC)c(OC)c3)n2O)cc1`, 1.16 µM (active). In the case of `CC(=O)Nc1ccc(NS(=O)(=O)c2ccc(C)cc2)c([N+](=O)[O-])c1`, the Potency was 0.516 µM (active). With `CC(C)C(=O)N1CCN(c2ccccc2NC(=O)c2ccc([N+](=O)[O-])o2)CC1`, the Potency was 1.16 µM (active). Regarding `c1cc(-c2cc3cc(N4CCOCC4)ccc3o2)cs1`, the Potency is 2.05 µM (active).

Turning to `O=C(N/N=C/c1ccc([N+](=O)[O-])o1)c1ccccc1-n1cccc1`, the Potency was 1.16 µM (active).

In the case of `O=C(CN(C1CCCCC1)S(=O)(=O)c1ccc(F)cc1)NCC1CCCO1` (stereo not drawn), the Potency was 1.63 µM (active). Regarding `O=[N+]([O-])c1c(Nc2ccc(Br)cc2)ccc2nonc12`, the Potency is 2.9 µM (active).

With `O=C(COc1cccnc1[N+](=O)[O-])Nc1cccc2ccccc12`, the Potency is 4.6 µM (active). Consider `O=C(c1cc(Cl)ccc1Cl)N1CCN(Cc2ccccc2)CC1`, for which the “activity change, negative = killing” value is 13.9% (inactive). On to `CCCCCC(=O)N/N=C/c1ccc([N+](=O)[O-])o1`, for which the Potency was 0.579 µM (active). With `CN(C)c1ccc2nsnc2c1[N+](=O)[O-]`, the Potency is 3.65 µM (active).

As to `O=C(NCCc1ccccc1)c1ccc(CS(=O)(=O)c2ccc(Cl)cc2)o1`, the “activity change, negative = killing” value is -35.5% (inactive). Turning to `O=C(COc1cccnc1[N+](=O)[O-])N1CCc2ccccc21`, the Potency is 4.1 µM (active). The same measure, in the same setting: in the case of `CC(=O)c1ccc(NC(=O)c2ccc([N+](=O)[O-])o2)cc1` it was 0.818 µM (active). Turning to `CCN(CC)CCOC(=O)c1ccc(N/C=C(/C#N)c2nc(-c3cc4ccccc4oc3=O)cs2)cc1`, the Potency is 0.516 µM (active). With `O=[N+]([O-])c1ccc(N=NN(CCO)CCO)cc1`, the Potency is 3.26 µM (active). The same measure, in the same setting: in the case of `COCc1nnc(NC(=O)c2ccc(Cl)cc2[N+](=O)[O-])s1` it was 2.59 µM (active); in that of `COC(=O)c1ccc2cc(OC)cc([N+](=O)[O-])c2n1`, 5.79 µM (active). Same read-out and setting: the figure for `CC(NC(=O)Cn1cc(Br)c([N+](=O)[O-])n1)c1ccccc1` (stereo not drawn) is 0.516 µM (active).

For the molecule `O=[N+]([O-])c1ccc(/C=N/Nc2nc(-c3ccccc3)c3cc(Br)ccc3n2)o1`, the Potency is 0.918 µM (active). Same read-out and setting: the figure for `COC(=O)c1sc(NC(=O)c2ccc(OC)cc2OC)nc1C` is 0.365 µM (active).

Regarding `CCOC(=O)N1CCN(C(=O)c2ccc(Cl)c(NC(=O)c3cccs3)c2)CC1`, the “activity change, negative = killing” value was 19.9% (inactive). Still for that read-out and setting: in the case of `CC1(C)Oc2ccc3ccc(=O)oc3c2C(/C=N/O)C1=O` (stereo not drawn) it was 5.31% (inactive).

`CCN(CC(=O)NCc1cccs1)C(=O)c1ccc([N+](=O)[O-])o1`: the Potency is 0.41 µM (active). Turning to `C[C@@H]1[C@H]2[C@@H](O[C@@H]3O[C@H](CO)[C@@H](O)[C@H](O)[C@H]3O)OC=C(C(=O)O)[C@H]2C[C@@H]1O`, the “activity change, negative = killing” value is -3.42% (inactive). Consider `Cc1cccc(N2CCN(C(=S)Nc3ccc4nc(N5CCN(C)CC5)cc(C)c4c3)CC2C)c1` (stereo not drawn), for which the Potency is 4.1 µM (active). Turning to `CC(=O)c1c(C)[nH]c(C(=O)OCC(=O)Nc2cc(Cl)ccc2[N+](=O)[O-])c1C`, the Potency is 2.31 µM (active).

For `O=C(c1cc(COc2c(F)cccc2F)on1)N1CCc2ccccc2C1`, the “activity change, negative = killing” value was -2.25% (inactive).

As for `Brc1ccc(CNc2nc3ccccc3n2CCN2CCCCC2)cc1`, the Potency is 0.516 µM (active). Still for that read-out and setting: the figure for `CCOc1ccc2nc(NC(=O)c3c([N+](=O)[O-])cnn3CC)sc2c1` is 1.83 µM (active); for `O=C(NC1CCS(=O)(=O)C1)c1ccc(N2CCCCC2)c([N+](=O)[O-])c1` (stereo not drawn) it is 2.31 µM (active); for `CCCCC12CN3CC(C)(CN(C1)C3c1ccc([N+](=O)[O-])o1)C2=O` (stereo not drawn) it is 2.05 µM (active). On the same count and under the same terms, the figure for `O=c1cc[nH]c2ccc([N+](=O)[O-])cc12` is 4.1 µM (active); for `O=C(COc1cccnc1[N+](=O)[O-])NCc1cccs1` it is 8.18 µM (active). As to `Cc1ccc(OCC(=O)c2cc(C)n(Cc3ccco3)c2C)c([N+](=O)[O-])n1`, the Potency is 1.16 µM (active). Still for that read-out and setting: the figure for `O=C(O)c1cc2ccccc2c(N=Nc2cccnc2)c1O` is 2.05 µM (active).

Take `COc1ccc(-c2coc3cc(O)ccc3c2=O)cc1`: the Potency was 1.16 µM (active). Regarding `Cn1ccsc1=NC(=O)c1ccc([N+](=O)[O-])o1`, the Potency was 0.206 µM (active). Same read-out and setting: the figure for `O=C(Nc1ccc2c(c1)OCCO2)c1cc(-c2ccccn2)nc2ccc(Br)cc12` is 4.1 µM (active); for `COc1ccc(/C=N/Nc2cc(C)nc3c(C)cccc23)cc1` it is 0.818 µM (active). Take `Cc1ncc([N+](=O)[O-])n1CCOC(=O)c1cc(Cl)cc(Cl)c1N`: the Potency is 0.163 µM (active).

On to `CN(C)CCCN=c1cc(-c2ccccc2)oc2ccc(Cl)cc12`, for which the Potency is 0.579 µM (active). On to `COC(=O)c1sc(NC(=O)c2ccc([N+](=O)[O-])o2)c(C#N)c1C`, for which the Potency is 0.29 µM (active). In the case of `CCN1/C(=C\c2ccc3ccccc3[n+]2CC)Sc2cc(C)ccc21`, the “activity change, negative = killing” value was -1.8% (inactive). `CC1CCCCC1NC(=O)NC(=O)COC(=O)c1cncc(Br)c1` (stereo not drawn): the “activity change, negative = killing” value is 11.2% (inactive). Same read-out and setting: in the case of `CCCCc1cc(=O)oc2c(C)c(OCC(=O)NCc3ccccn3)ccc12` it was -36.2% (inactive). `O=c1c([N+](=O)[O-])cccn1Cc1cccc(Cl)c1`: the Potency was 4.6 µM (active). For `Cc1cc(Nc2ccccc2)c2c([N+](=O)[O-])ccc(C)c2n1`, the Potency is 0.259 µM (active).

Take `COc1ccc2c(c1)C1OCCC1C(c1ccco1)N2` (stereo not drawn): the Potency is 2.31 µM (active). As to `COc1ccccc1C(=O)C1CCCN(C(=O)c2ccco2)C1` (stereo not drawn), the “activity change, negative = killing” value was 29.9% (inactive). In the case of `CC(=O)O[C@@H]1[C@@H](OC(C)=O)[C@H](n2ccc3cc([N+](=O)[O-])ccc32)OC[C@@H]1OC(C)=O`, the Potency was 0.259 µM (active).

Consider `CN(C(=O)c1ccc(NC(=O)Cc2ccc(NC(=O)C3CCCN(S(=O)(=O)c4cccc([N+](=O)[O-])c4)C3)cc2)cc1)C1CCCC1` (stereo not drawn), for which the “activity change, negative = killing” value is 1.44% (inactive). For the molecule `CN(Cc1cccc(Cl)c1)C(=O)C1CCC(=O)N(C2CC2)C1` (stereo not drawn), the “activity change, negative = killing” value was -13% (inactive). On to `COc1cc(/C=C/C(=O)c2ccc3c(c2)OCCO3)cc(OC)c1OC`, for which the Potency is 7.29 µM (active). On to `CN(C(=O)c1ccc(N2CCCCC2)c([N+](=O)[O-])c1)C1CCS(=O)(=O)C1` (stereo not drawn), for which the Potency was 4.1 µM (active). Same read-out and setting: in the case of `c1coc(-c2nc3cc4ccccc4cc3nc2-c2ccco2)c1` it was 3.65 µM (active). As to `N#C/C(=C(/O)c1ccc([N+](=O)[O-])s1)c1nc2ccccc2[nH]1`, the Potency is 2.31 µM (active). Take `NC(=O)CCCn1c(C(=O)c2ccc(Cl)cc2)c2ccc([N+](=O)[O-])cc2[n+]1[O-]`: the Potency is 1.16 µM (active). Still for that read-out and setting: in the case of `O=[N+]([O-])c1cccc(S(=O)(=O)c2ccc(NCCOCCO)c([N+](=O)[O-])c2)c1` it was 1.63 µM (active). With `Cc1ccccc1C(=O)N1CCN(c2ccc(NC(=O)c3ccc([N+](=O)[O-])o3)cc2)CC1`, the Potency is 0.818 µM (active).

With `O=[N+]([O-])c1ccc(/C=C/C2=NN(c3ccccc3)C(c3ccco3)C2)o1` (stereo not drawn), the Potency was 0.115 µM (active). On the same count and under the same terms, in the case of `O=C(Nc1nnc(-c2ccco2)o1)c1ccc([N+](=O)[O-])s1` it was 3.65 µM (active); in that of `O=C(Cc1cccs1)N/N=C\c1ccc([N+](=O)[O-])s1`, 2.9 µM (active). The same measure, in the same setting: in the case of `COc1ccc(C(C)=O)cc1COc1cccnc1[N+](=O)[O-]` it was 6.5 µM (active); in that of `CCC(=O)N1CCN(c2ccc(NC(=O)c3ccc([N+](=O)[O-])o3)cc2)CC1`, 0.918 µM (active); in that of `CC1CCN(c2ccc(-c3ccc(NC(=O)C(F)(F)F)cc3)nn2)CC1`, 1.83 µM (active).

`CC(=O)Nc1nc(-c2cc([N+](=O)[O-])cs2)cs1`: the Potency was 1.16 µM (active).

`CCCC12CN3CC(C)(CN(C1)C3c1ccc([N+](=O)[O-])o1)C2=O` (stereo not drawn): the Potency is 1.83 µM (active). As to `COc1ccccc1NC(=O)COc1cccnc1[N+](=O)[O-]`, the Potency is 6.5 µM (active).

For `Cc1nc2c(nc1C)C(=O)c1ccccc1C2=O`, the Potency was 3.26 µM (active). For the molecule `O=C(COc1cccnc1[N+](=O)[O-])NCc1ccc(F)cc1`, the Potency was 5.16 µM (active). Still for that read-out and setting: the figure for `O=C(Nc1nc(-c2cccs2)cs1)c1ccc([N+](=O)[O-])o1` is 0.65 µM (active).

For the molecule `CC(=O)N1CCN(c2ccc(NC(=O)c3ccc([N+](=O)[O-])o3)cc2Cl)CC1`, the Potency is 1.45 µM (active). On the same count and under the same terms, the figure for `CCN1CCN(c2ccc(NC(=O)c3ccc([N+](=O)[O-])o3)cc2Cl)CC1` is 0.729 µM (active). Regarding `CCn1c(CCNC(=O)c2ccc(F)cc2)nc2ccccc21`, the “activity change, negative = killing” value is 1.8% (inactive).

For the origin of these results see PubChem BioAssay AID588397 (National Center for Advancing Translational Sciences (NCATS), 2011).
